The source of these data is PubChem BioAssay (NCI).

Several values for one entry are separate records, joined by “and”; a condition that tells them apart may be missing. Equal entries are not always repeated. The panel holds about 83,000 compounds, 20% with a hit somewhere; the sample as a whole holds those more often.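 Single-dose data. Exposure time 48 hours. Values below 10 considered active.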 Activity calls are given as the source filed them. Where a SMILES comes first, the peptide text is derived from it.

In this assay the test system is HS 578T breast. Description: NCI-60 one-dose screen, 48 h (100 = growth as untreated, 0 = no growth, -100 = all killed). The note with it: 10 µM unless noted. The protocol:
Growth inhibition of the HS 578T human tumor cell line is measured as a screen for anti-cancer activity. Cells are grown in 96 well plates and exposed to the test compound for 48 hours. Compounds are tested at a single concentration, which is 10^-5 M for most compounds. The reported endpoint is percent growth (GI% or GIPRCNT), where numbers from 0 - 100% represent growth inhibition, and numbers from -100% - 0 represent cell death. For example, a value of 40 represents 60% growth inhibition. A value of 0 means no net growth occurred over the course of the experiment. A value of -40 indicates 40% of cells at the beginning of the experiment died by the end of the experiment. A value of -100 means all cells are dead at the end of the experiment.
NCI-60 Human Tumor Cell Lines Screen was performed using the standard one-dose NCI protocol, which is described in more detail at https://dtp.cancer.gov/discovery_development/nci-60/default.htm.
Compounds with GIPRCNT values below 10 were considered active. Activity score was based on GIPRCNT using the following formula: […]
Score is 0 for GIPRCNT values of 100 or above, 50 for GIPRCNT values of 0, and 100 for GIPRCNT values of -100.
In the case of `CN1CNC(=O)NC1`, the growth is 109% (inactive) and 96.5% (inactive).
With `CC1(C)COC(=S)N1`, the growth was 106% (inactive).
The result for `Cc1cc(-c2ccc(N=Nc3ccc4c(S(=O)(=O)O)cc(S(=O)(=O)O)c(N)c4c3O)c(C)c2)ccc1N=Nc1ccc2c(S(=O)(=O)O)cc(S(=O)(=O)O)c(N)c2c1O` reads 119% (inactive); that for `CC1=C/C(O)CC(=O)Cc2nc(co2)C(=O)N2CCC=C2C(=O)OC(C(C)C)C(C)/C=C\C(=O)NC/C=C\1` (stereo not given), 63.4% (inactive); that for `O=C(CO)C(O)C(O)C(O)C(O)CO` (stereo not given), 101% (inactive) and 104% (inactive).
For `CC(C)NC(=O)N/C=C(\C#N)C(N)=O` the value was 108% (inactive); for `CC(=O)OC(C)C(=O)NCC(C)O` (stereo not given), 86% (inactive); for `Cc1ccc(S(=O)(=O)c2ccccc2)cc1`, 35.2% (inactive).
The result for `O=C1C=C(Nc2ccccc2)c2ccccc2C1=O` reads 94.8% (inactive) and 88.6% (inactive); that for `OCC1OC(O)C(O)C(O)C1O` (stereo not given), 116% (inactive).
`O=c1[nH]cnc2c1ncn2C1OC(CO)C(O)C1O` (stereo not given): the growth was 109% (inactive) and 110% (inactive) and 91.9% (inactive).
The result for `CC1CCC2(OC1)OC1CC3C4CC=C5CC(O)CCC5(C)C4CCC3(C)C1C2C` (stereo not given) reads 86.8% (inactive); that for `CC(C)NCC(O)c1ccc(O)c(O)c1` (stereo not given), 112% (inactive) and 96.6% (inactive) and 109% (inactive).
The result for `CC1CCC2(C(=O)O)CCC3(C)C(=CCC4C5(C)CCC(O)C(C)(C)C5CCC43C)C2C1C` (stereo not given) reads -49% (active) and 63.1% (inactive).
For `C#CCOC(=O)Nc1ccccc1` the value was 105% (inactive); for `CC(=O)NCC(=O)c1ccc([N+](=O)[O-])cc1`, 106% (inactive).
For `OCCN1CCCCCCC1`, the growth is 90.8% (inactive).
For the compound `CCc1cc(C)cc(O)c1`, the growth is 110% (inactive).
For `NC(Cc1ccccc1)C(=O)NC(Cc1ccccc1)C(=O)O` (stereo not drawn) (H-Phe-Phe-OH; configuration not given here) the value was 98.3% (inactive) and 112% (inactive).
For `CN(C)CC1CCCCCC(CN(C)C)C1=O` (stereo not given) the value was 85.8% (inactive); for `O=C(O)CCCl`, 96.4% (inactive).
For `Cc1cc2ccccc2cn1` the value was 113% (inactive) and 144% (inactive).
`Cc1ccc(=O)[nH]n1`: the growth was 105% (inactive) and 93.7% (inactive).
Consider `COc1ccc(C(=O)CC(c2ccccc2)C(C#N)c2ccccc2)cc1` (stereo not given), for which the growth is 86.4% (inactive).
The result for `O=C1OC(C(O)C(O)CO)C(O)=C1O` (stereo not given) reads 120% (inactive) and 119% (inactive).
For `c1ccc2c(c1)OC1OC2Oc2ccccc21` the value was 92.9% (inactive).
For `CC(C)C(C)(C)c1ccc(O)cc1` the value was 114% (inactive); for `N#CC(C#N)N=Nc1cc(Cl)ccc1Cl`, 116% (inactive).
For `O=CN1CCCCC1`, the growth is 114% (inactive).
For `NN1CCOC(c2ccccc2)C1` (stereo not given) the value was 99.5% (inactive); for `O=C1OC(c2ccccc2)=N/C1=C\c1ccccc1`, 97.4% (inactive).
For `C/C(=C\c1ccccc1)c1ccccn1`, the growth is 123% (inactive).
For `Cl`, the growth was 108% (inactive).
`CCN(CCNS(C)(=O)=O)c1ccc(N)c(C)c1`: the growth was 115% (inactive) and 103% (inactive).
The result for `COc1ccc(Nc2ccc3ccccc3c2)cc1` reads 96.5% (inactive); that for `O=c1n(CC2CO2)c(=O)n(CC2CO2)c(=O)n1CC1CO1` (stereo not given), 104% (inactive); that for `CCCCOc1ccc(Nc2cc(Cl)ccc2C(=O)O)cn1`, 95.3% (inactive) and 99.2% (inactive).
The result for `Cc1cc(-c2cc(C)c(O)c(C)c2)cc(C)c1O` reads 85.1% (inactive); that for `O=[N+]([O-])c1cccc(SSc2cccc([N+](=O)[O-])c2)c1`, 121% (inactive).
For `COc1cc(C(O)C2C(=O)OCC2C2(c3ccc4c(c3)OCO4)SCCCS2)cc(OC)c1OC` (stereo not given) the value was 101% (inactive).
